Sampled rows, rich in hits. Any-hit rate of the full collection: about 11%.
HPGD block: inhibitors of human 15-hydroxyprostaglandin dehydrogenase (HPGD); P15428; purified HPGD, NADH fluorescence kinetic, PGE2 substrate; Potency, µM, hits mostly inhibitors; 150,000 tested, 4.3% active; AID 894; active = well fitted inhibition curve with a large enough effect, not every such curve was filed as active; inconclusive = small, poorly fitted or top-dose-only effect, or another doubt; inactive = no such curve, though single readings can be large or run the other way
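20 nM HPGD preincubated 15 min at room temperature with compound in 50 mM Tris-HCl pH 8, 0.01% Tween 20. Started with 1 mM NAD+ and 30 uM prostaglandin E2; NADH fluorescence (360/450 nm) read 5 times over 30-s intervals, last minus first.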
IMPase Li inh: cell-permeable IMPase inhibitors with lithium potentiation; CHO-M1 cells, IP1 TR-FRET (IP-One), carbachol + lithium; Potency, µM (titrated, usually from 59.4 µM), hits mostly inhibitors; 210,000 tested, 0.35% active; AID 1457;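 note: IP1 builds up when IMPase is blocked and the TR-FRET signal falls; nearly all actives have a fitted effect of over 50% in size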
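Lithium-sensitised IP1 accumulation assay; M1-expressing CHO cells treated 30 min at 37C with compound. Competitive antibody detection by time-resolved FRET followed a 10 min room-temperature lysis step.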
IMPase inh: membrane-permeable compound that blocks inositol monophosphatase | P97697 | CHO-M1 cells, IP1 accumulation, HTRF TR-FRET ratio | inhibition (IP1 accumulation), % at 46.1 µM | 120,000 tested, under 10 active | AID 901; active = well fitted curve in the direction sought with a large enough effect in the signal ratio, not every such curve was filed as active; inconclusive = small, poorly fitted or top-dose-only effect, or a change in a side signal; inactive = no such curve, though single readings can be large or run the other way; the % refers to the signal ratio;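 note: cells stimulated with carbachol in lithium chloride buffer; higher means more IMPase inhibition seen as more IP1 and lower FRET ratio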
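The IP-One HTRF competitive assay in carbachol-stimulated CHO-M1 cells quantifies cellular IP1. Compounds spanned up to 46 uM final, and activity is expressed as AC50 from concentration-response fits of the ratio and donor data.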
ALDH1A1 inh: blocks purified human ALDH1A1 activity. 220,000 tested, 7.3% active. Purified ALDH1A1, NADH fluorescence, propionaldehyde substrate. P00352. Potency, µM (highest dose often 75.3 µM), most hits filed as inhibitors; active = well fitted inhibition curve with a large enough effect, not every such curve was filed as active; inconclusive = small, poorly fitted or top-dose-only effect, or another doubt; inactive = no such curve, though single readings can be large or run the other way
NPSR antag: blocks cAMP signaling of the human neuropeptide S receptor; Q6W5P4; CHO-NPSR cells, cAMP TR-FRET, antagonist mode; Potency, µM (doses to about 38.3 µM), actives largely listed as inhibitors; 220,000 tested, 1% active; AID 1461; note: nearly all actives have a fitted effect of over 50% in size
Target sequence (Q6W5P4 whole entry, looked up): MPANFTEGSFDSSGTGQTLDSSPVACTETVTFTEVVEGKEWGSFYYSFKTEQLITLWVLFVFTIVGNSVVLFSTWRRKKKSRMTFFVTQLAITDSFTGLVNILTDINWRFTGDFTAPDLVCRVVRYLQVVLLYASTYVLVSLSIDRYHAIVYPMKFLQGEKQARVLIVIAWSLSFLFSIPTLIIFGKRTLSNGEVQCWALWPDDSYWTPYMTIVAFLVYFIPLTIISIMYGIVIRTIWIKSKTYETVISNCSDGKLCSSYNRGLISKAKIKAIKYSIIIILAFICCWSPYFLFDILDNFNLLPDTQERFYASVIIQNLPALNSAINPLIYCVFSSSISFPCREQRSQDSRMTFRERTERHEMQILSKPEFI
PNC inhibitor: blocks assembly of the perinucleolar compartment. PC3M PTB-GFP, PNC prevalence imaging, 16 h; hits give low values. activity change (PNC), negative = inhibition, % at 10 µM. 140,000 tested, 3.1% active;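 active = readout at or below -70, meaning at least 70% loss of cells showing the perinucleolar compartment, a nuclear body marking cancer cells; inconclusive = readout between -30 and a set limit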
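Compounds are pinned in duplicate onto adhered PC3M cells stably expressing GFP-tagged PTB and incubated 16 h at 37 C. Cells are then fixed, nuclei stained with Hoechst, and PNC-positive cells counted.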
Large screens that a line does not name were inactive. Unless noted, calls come from the whole dose curve; as a rule, active = well fitted curve in the direction sought with a large enough effect; inconclusive = small, poorly fitted or top-dose-only effect, or another doubt; inactive = no such curve, though single readings can be large; an effect the other way counts as inactive or inconclusive.

CN(Cc1ccccc1)S(=O)(=O)c1ccc(NC(=S)NC(=O)C(C)(C)C)cc1	ALDH1A1 inh 13µM (no result: IMPase inh)
O=C(CNc1ccc2c(c1)OCO2)N/N=C\c1cn(Cc2ccccc2)c2ccccc12	ALDH1A1 inh 4.47µM (no result: IMPase inh)
O=P(c1ccccc1)(c1ccccc1)N(c1ccccc1)c1ccccc1	none (no result: IMPase inh)
O=C(NCc1ccccc1)Nc1cccn(Cc2ccccc2F)c1=O	HPGD block inconclusive, ALDH1A1 inh inconclusive (no result: IMPase inh)
CSc1nc2c(cc1C#N)C(=O)CC(C)(C)C2	none (no result: HPGD block, IMPase inh, PNC inhibitor)
O=C(CN1C(=O)/C(=C\c2ccccc2Cl)Oc2ccccc21)NCc1cccnc1	ALDH1A1 inh 3.98µM (no result: HPGD block, IMPase inh, PNC inhibitor)
O=C(NCCn1ccc2ccccc21)C1CCCCC1	PNC inhibitor inconclusive
Cc1ccc(NC2c3ccccc3C(=O)N2CCN2CCOCC2)cc1 (configuration not stated)	ALDH1A1 inh 1µM, PNC inhibitor inconclusive
CCOc1ccc(Cc2nnc(N)s2)cc1OCC	PNC inhibitor -86
CCc1ccc(NC(=O)C(=O)NCCN2CCN(S(C)(=O)=O)CC2)cc1	none (no result: HPGD block, IMPase inh, PNC inhibitor)
Cc1ccc(C(=O)O/N=C2\CCS(=O)(=O)c3sccc32)cc1	ALDH1A1 inh inconclusive, PNC inhibitor inconclusive
Cn1c(=O)c2c(nc(N3CCNCC3)n2Cc2ccccc2Cl)n(C)c1=O	none (no result: HPGD block, IMPase inh, PNC inhibitor)
Cc1cc(C)nc(N/N=C/c2ccc(N3CCOCC3)cc2)n1	none (no result: HPGD block, IMPase inh, PNC inhibitor)
C=C(C)COc1ccc(-c2[nH]ncc2Oc2ccccc2OCC)c(O)c1	HPGD block 17.8µM, ALDH1A1 inh 1.58µM, NPSR antag inconclusive, PNC inhibitor -116.6
O=C(CSc1nc2ccccc2c(=O)[nH]1)c1ccc(O)cc1O	ALDH1A1 inh inconclusive (no result: HPGD block, IMPase inh, PNC inhibitor)
O=C(CSc1nc2ccccc2n1CCc1ccccc1)c1ccc(O)c(O)c1	ALDH1A1 inh 14µM (no result: HPGD block, IMPase inh, PNC inhibitor)
CC(C)C(OC(=O)CCCC(=O)Nc1nccs1)C(=O)NC1CCCCC1 (configuration not stated)	none (no result: HPGD block, IMPase inh, PNC inhibitor)
O=C(Nc1ccc([N+](=O)[O-])cc1)c1ccccc1F	none (no result: HPGD block, IMPase inh, PNC inhibitor)
COc1ccccc1C(=O)NNC1CC(=O)N(c2ccc3c(c2)OCCO3)C1=O (configuration not stated)	none
Cc1nc2ccc(NC(=O)c3cc([N+](=O)[O-])cc([N+](=O)[O-])c3Cl)cc2s1	HPGD block 7.1µM, ALDH1A1 inh inconclusive, NPSR antag inconclusive
Cc1cc(NC(=O)COc2ccc(N(C)S(=O)(=O)c3ccccc3)cc2)no1	none
Cc1cc(C)cc(-c2nnc(SCC(=O)NCc3cccs3)o2)c1	PNC inhibitor inconclusive
CC1CCN(C(=S)NC2CCCCC2)CC1	none
CCOC(=O)C(=CNc1cccc(N)n1)C(=O)OCC	PNC inhibitor inconclusive
CCOC(=O)c1ccccc1NC(=O)c1ccc2c(=O)n3c(nc2c1)CCCCC3	ALDH1A1 inh inconclusive, NPSR antag inconclusive
Cc1cc(N2CCCCC2)ccc1[N+](=O)[O-]	HPGD block 22µM (no result: IMPase inh)
O=S(=O)(Cc1ccccc1)N1CCn2c(nc3ccccc32)C1	PNC inhibitor -87
CC1CCCCN1C(=O)/C(=C\c1ccccc1)c1ccccc1 (configuration not stated)	HPGD block 14.1µM
O=C(Nc1ccc(F)cc1F)c1cccn1-c1ncc(C(F)(F)F)cc1Cl	none
CCOC(=O)CC(=O)CSc1ncc(C(=O)OCC)c(N)n1	ALDH1A1 inh 22.4µM, PNC inhibitor inconclusive
O=c1oc2ccccc2c(O)c1/C=N/c1ncccn1	HPGD block inconclusive, ALDH1A1 inh inconclusive
O=C1CN(C(=O)CSc2nnc(-c3ccccc3)n2Cc2ccc3c(c2)OCO3)c2ccccc2N1	none
CCCC(=O)Nc1ccc(Oc2ccc(NC(=O)CCC)cc2)cc1	PNC inhibitor -100
O=C(c1cc(O)c(O)c([N+](=O)[O-])c1)c1ccccc1F	HPGD block 14.1µM, ALDH1A1 inh 12.6µM (no result: PNC inhibitor)
COc1ccc(N=Nc2nc(-c3ccccc3)c(-c3ccccc3)[nH]2)cc1	PNC inhibitor inconclusive (no result: IMPase inh)
O[C@@](CCN1CCCC1)(c1ccccc1)C1CCCCC1	none (no result: NPSR antag, PNC inhibitor)
CN(C)S(=O)(=O)Nc1ccc(Oc2ccccc2)cc1	HPGD block 13µM
